In the library only some 12% were active in any assay of this set; here they are far more common.
SARS PLP yeast: qHTS of Yeast-based Assay for SARS-CoV PLP | Potency, µM (doses to about 32.9 µM), inactives show at the top dose activity, positive = growth rescue, most hits filed as activators | actives 0.19% (n = 330,000) | S. cerevisiae expressing SARS-CoV PLpro, growth rescue; calls by dose curve; further: 0% is about no effect; nearly all actives have a fitted effect of over 55% in size
Pf growth 96h: Primary qHTS for delayed death inhibitors of the malarial parasite plastid, 96 hour incubation. P. falciparum luciferase reporter growth, 96 h. Potency, µM (titrated, usually from 28.7 µM), inactives show at the highest dose activity change, negative = inhibition, hits mostly inhibitors. actives 6.9% (n = 320,000). AID 504834, 2011; further: on the % scale 0 is the no-effect control and ±100 the full control effect
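Parasite growth measured via integrated firefly luciferase reporter in P. falciparum. Infected erythrocytes at 2% hematocrit, 0.05% parasitemia final were treated 96 hours at 37 C under 5% CO2, and luminescence was read.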
Pf growth 48h: Primary qHTS for delayed death inhibitors of the malarial parasite plastid, 48 hour incubation; P. falciparum luciferase growth in erythrocytes, 48 h; Potency, µM (highest dose often 28.7 µM), inactives show at the highest dose activity change, negative = inhibition, actives largely listed as inhibitors; actives 5.9% (n = 310,000); AID 504832, 2011; further: on the % scale 0 is the no-effect control and ±100 the full control effect
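Luciferase-expressing P. falciparum in infected erythrocytes (2% hematocrit, 0.1% parasitemia final) in RPMI 1640/0.5% Albumax were exposed to compound for 48 hours at 37 C, 5% CO2; growth read as luminescence.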
Sm TGR block: qHTS Assay for the Inhibitors of Schistosoma Mansoni Peroxiredoxins; Schistosoma mansoni thioredoxin glutathione reductase (TGR), Q962Y6; purified TGR, DTNB reduction, TNB absorbance 405 nm; Potency, µM (highest dose often 114 µM), for inactives: top-dose activity change, negative = inhibition, usual class: inhibitors; actives 3% (n = 360,000); further: on the % scale 0 is the no-effect control and ±100 the full control effect; nearly all actives have a fitted effect of over 60% in size
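First, TGR (20 nM dispensed) and NADPH were mixed with compound. Second, a 15 min room-temperature incubation followed. Third, further NADPH and then DTNB were added to start the reaction. Finally, TNB absorbance was monitored kinetically.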
Starred values were filed as active, the others as inactive; ? = inconclusive; . = no result shown; [ ] = another dose, or the depositor's remark. Unless noted, the call rests on the fitted dose curve; in most records, active means well fitted curve in the direction sought with a large enough effect; inconclusive means small, poorly fitted or top-dose-only effect, or another doubt; inactive means no such curve, though single readings can be large; an effect the other way counts as inactive or inconclusive. Potency means the concentration at half of the fitted maximal effect.

SMILES	SARS PLP yeast	Pf growth 96h	Pf growth 48h	Sm TGR block
COc1ccc(CNC(=O)c2nc(S(=O)(=O)Cc3ccccc3)ncc2Cl)cc1	-8.4%	43.6%	24.6%	2.51µM*
CCOc1cc(/C=N/NC(=O)c2ccccc2OCc2ccc(F)cc2)ccc1O	-11.3%	?	8.28µM*	-5.4%
C#CCOCCOCCOCCNc1nc(N2CCOCC2)nc(N2CCN(C(=O)Cn3cc(CC(C)O)nn3)CC2)n1 (stereo not drawn)	-1.0%	?	16.6%	-5.0%
COc1ccccc1C(C)NC(=O)c1ccc(C)o1 (stereo not drawn)	0.2%	13.1µM*	.	-26.4%
CC(=O)n1nc(-c2ccco2)nc1SCc1ccccc1	-45.3%	?	23.1%	31.6µM*
Cc1cccc(N2CCN(C(=O)c3cnn(-c4ccccc4Cl)c3C3CCN(C(=O)OC(C)(C)C)CC3)CC2C)c1 (stereo not drawn)	.	.	.	-0.4%
CCc1noc(C)c1C(=O)Nc1nc(-c2ccc(OC)cc2OC)cs1	4.5%	2.33µM*	2.33µM*	4.1%
COc1ccc(/C=N/NC(=O)c2sccc2OCc2ccc(F)cc2)cc1OC	-1.5%	11.7µM*	?	-13.4%
COc1ccc2[nH]cc(C(=O)CN3CCCC(C)C3)c2c1 (stereo not drawn)	-2.2%	22.5%	-6.4%	-0.3%
N#Cc1c(NC(=O)CSc2ncnc3sccc23)oc(-c2ccco2)c1-c1ccco1	-0.1%	2.33µM*	.	3.98µM*
COCCN1C=C(C(=O)OC)C(c2ccc(OC)c(OC)c2)C(C(=O)OC)=C1	2.0%	.	-8.6%	6.0%
Cc1ccc(/C=C(\NC(=O)c2ccccc2)C(=O)NC2CCN(Cc3ccccc3)CC2)o1	5.6%	0.0%	?	?
CC(C)c1nn2c(=O)cc(COC(=O)c3ccccc3NC(=O)c3cccs3)nc2s1	.	.	.	3.2%
O=C(NCC(c1ccc(F)cc1)N1CCOCC1)c1cccnc1Sc1ccccc1 (stereo not drawn)	-0.5%	?	?	5.8%
COc1ccccc1NS(=O)(=O)c1cn(C)c(C)n1	.	.	.	1.6%
O=C(CN1CCN(C(=O)c2ccccc2)CC1)Nc1cc(S(=O)(=O)N2CCCC2)ccc1Cl	3.2%	?	10.4µM*	-3.2%
CC(=O)c1sc(NC(=O)C2(F)C(F)(F)C(F)(F)C(F)(F)C(F)(F)C2(F)F)nc1C	-31.0%	-19.5%	8.28µM*	50.1µM*
O=c1oc2ccccc2cc1-c1nc2ccccc2o1	-2.9%	1.5%	43.9%	0.3%
Cc1ccc(N2CC(NC(=O)/C=C\c3ccc4c(c3)OCO4)CC2=O)cc1C (stereo not drawn)	.	.	.	-2.1%
COc1cccc(N2CCN(C(=O)CN(c3cc(C)cc(C)c3)S(=O)(=O)c3c(C)noc3C)CC2)c1	0.1%	10.4µM*	?	-8.0%
O=C(Nc1ccc(Cl)c(C(F)(F)F)c1)c1nc2ccccc2nc1N1CCCCC1	.	.	.	2.8%
CCN(CC)S(=O)(=O)c1ccc2nc(NC(=O)c3cccnc3)sc2c1	.	.	.	-11.7%
CCCSc1oc(-c2cccs2)nc1S(=O)(=O)c1ccc(C)cc1	.	.	.	9.7%
Cc1ccc(Cn2ccc(=O)c(Cc3c(Cl)cccc3Cl)c2C)cc1	-0.5%	0.415µM*	?	8.7%
O=C(Nc1ccc(Cc2ccc(NC(=O)C3CC3)c(O)c2)cc1O)C1CC1	1.6%	10.4µM*	4.3%	-5.8%
SMILES	SARS PLP yeast	Pf growth 96h	Pf growth 48h	Sm TGR block
CC1CCN(c2nc3ccc(C(=O)N4CCN(Cc5ccccc5)CC4)cc3s2)CC1	-1.1%	-17.3%	.	10.1%
O=C(NCc1ccc(Cl)cc1)c1ccc2ccccc2n1	-6.4%	26.9%	16.0%	12.7%
COc1ccc(CN(CC(=O)NCc2ccc(F)cc2)C(=O)CCC(=O)Nc2nccs2)cc1	1.1%	4.65µM*	10.9%	-6.2%
COc1ccc(OCc2cc(C(=O)NC3CCc4ccccc43)no2)c(Cl)c1 (stereo not drawn)	?	10.4µM*	-20.4%	-11.4%
Cn1c2ccccc2c(=O)c2c(=O)n(-c3ccccc3)c(-c3ccc(C(C)(C)C)cc3)nc21	0.1%	2.62µM*	1.85µM*	23.8%
CN(C)c1ncc(CN2CCC(C(=O)Nc3ccc(-n4cccn4)cc3)CC2)s1	6.4%	17.3%	2.62µM*	5.4%
COc1cccc(NC(=O)Cn2c(=O)n(-c3ccc(C)cc3)c(=O)c3ccc(C(=O)NCc4ccco4)cc32)c1	.	.	.	1.1%
COC(=O)CNC(c1ccccc1)c1cc(Br)ccc1N (stereo not drawn)	-0.6%	24.4%	8.1%	13.1%
Cc1ccc(NC(=O)c2ccc(NC(=O)c3ccccc3)cc2)cc1C	-4.9%	1.17µM*	25.2%	4.6%
COc1ccccc1NC(=O)C1CCCN(c2ncnc3onc(-c4ccc(F)cc4)c23)C1 (stereo not drawn)	.	.	.	5.8%
COC(=O)/C(=C\c1ccc2c(c1)c1ccccc1n2C)NC(=O)c1ccccc1	-10.8%	1.17µM*	?	7.4%
Cc1ccc(CNC(=O)C2CCC(CNS(=O)(=O)c3cccc4cccnc34)CC2)cc1 (stereo not drawn)	9.1%	11.7µM*	?	-2.2%
O=[N+]([O-])c1ccc(S(=O)(=O)Nc2nnc(C(F)(F)F)s2)cc1	-1.4%	10.4µM*	22.3%	14.1µM*
CCOC(=O)Nc1ccc2c(CN(C)Cc3ccc(F)cc3)cc(=O)oc2c1	-2.2%	16.4%	7.4%	-1.3%
CC(=O)C1(O)Cc2c(O)c3c(c(O)c2C(OC2CC(N)C(O)C(C)O2)C1)C(=O)c1c(O)cccc1C3=O (stereo not drawn)	.	0.849µM*	1.51µM*	.
CCN(CC)c1nc2c(c(=O)[nH]c(=O)n2C)n1CCOc1ccccc1	1.9%	0.657µM*	0.0%	-3.7%
O=C(O)CC(O)CC(O)/C=C/c1c(C2CC2)nc2ccccc2c1-c1ccc(F)cc1 (stereo not drawn)	.	-6.5%	-0.2%	.
O=c1[nH]c(N2CCN(Cc3ccccc3)CC2)nc2c1CCC2	-0.9%	0.1%	13.7%	4.4%
CCCNC(=O)c1n[nH]c(=O)c2ccccc12	4.5%	24.1%	17.0%	-13.1%
COc1cccc(N2CCN(C(=O)c3cccc(NC4=NC5CS(=O)(=O)CC5S4)c3)CC2)c1 (stereo not drawn)	-9.0%	-7.6%	14.0%	8.1%
O=C(NCc1ccc2c(c1)OCO2)C1CCN(S(=O)(=O)N2CCOCC2)CC1	4.7%	3.7µM*	8.3%	-6.0%
COc1cc(C(=O)OCc2ccc(C)cc2)cc(NC(=O)c2cccs2)c1OC	8.9%	10.4µM*	8.28µM*	-12.6%
O=C(Nc1ccnn1C1CCN(Cc2cccnc2)CC1)c1ccccc1Cl	5.2%	?	0.2%	-0.1%
CC(C)c1nnc(-c2ccc(Cl)cc2)c(N(C)C)n1	-0.6%	9.28µM*	?	-27.3%

Screens: PubChem BioAssay, National Center for Advancing Translational Sciences (NCATS)
